Measurements from PubChem BioAssay AID504725 (Broad Institute, 2011).
Measured potencies and affinities stand elsewhere.

Molecular target: KSHV LANA C-terminal domain (residues 932-1162) binding to LBS DNA (UniProt O40947)
Test: KSHV LANA DNA-binding disruption – biochemical, fluorescence polarization, cherry-picked samples, dose response (AID 504725)
Details: MBP-C-LANA / FAM-LBS DNA fluorescence polarization, percent change from plate compound-well median; series mostly up to 35 µM; activity change, negative = inhibition: at the top concentration; call rule not given here

Activity change, negative = inhibition, inactive:
O=C(CN1CCN(C(=O)CNC(=O)c2ccc3c(c2)OCO3)CC1)Nc1ccc(F)cc1 3.03%, Cc1cnc(NC(=O)Cc2c[nH]c3ccccc23)s1 1.63%, CCN(C(=O)COC(=O)c1nc2nc(C)cc(C)n2n1)C1CCCCC1 0.538%, O=C1C=C(c2ccoc2)N2CCC[C@H]2C1 -8.87%, Cc1noc(C)c1C(=O)N1CCN(c2ccc(OCc3ccccc3)cc2)CC1 -16.3%, CC(C)C(=O)N1CCN(c2ccccc2NC(=S)NC(=O)c2ccco2)CC1 -4.33%, CN(C)CCCNC(=O)c1ccccc1Oc1ccccc1 -1.55%, COc1ccc(-c2cc(C(=O)N(C)CCc3ccc(OC)c(OC)c3)c3ccccc3n2)cc1 0.133%, COc1ccc(S(=O)(=O)N2CCC(C(=O)N3CCCCC3)CC2)cc1 -2.81%, Nc1nc(SCC(=O)N2CCCCC2)[nH]c(=O)c1NC(=O)c1cccs1 -2.83%, COc1cccc(OC)c1C(=O)Nc1cc(C)on1 1.95%, CCOC(=O)C1=C(O)/C(=C/c2cc(C)n(-c3ccccc3)c2C)N=C1C -2.16%, NC(=O)c1ccc(NC(=O)C2COc3ccccc3O2)cc1 (stereo not drawn) 1.39%, CC1CC(C)CN(C(=O)c2ccc3ncsc3c2)C1 (stereo not drawn) 1.32%, CN(C)/C=N/c1nc2nccc(-c3ccc(Cl)cc3)n2n1 5.16%, COc1cc(OC)cc(C(=O)NC2CC3CCC(C2)N3C)c1 (stereo not drawn) 5.68%, Cc1cc(C(F)(F)F)c2c(N)c(C(=O)Nc3cc(C)on3)sc2n1 -6.96%, O=C(NCCN1CCN(C(=O)c2cccs2)CC1)c1cccs1 0.287%, Cc1ccc(S(=O)(=O)Nc2ccc(Br)cc2C(NCC(=O)O)c2ccccc2)cc1 (stereo not drawn) 11.3%, CC(=O)Nc1ccc(S(=O)(=O)Nc2ccccc2N2CCOCC2)cc1 -0.673%, CCCc1cc(=O)oc2cc(C)cc(OCC(=O)O)c12 -0.34%, CCc1noc(C)c1C(=O)NCCc1c[nH]c2ccccc12 2.9%, Cn1c2ccccc2c2cnn(CC(=O)Nc3cccc(F)c3)c(=O)c21 -5.89%, Cn1c(=O)oc2cc(S(=O)(=O)CCC(=O)N3CCN(c4ccccc4F)CC3)ccc21 -10.4%, Cc1noc(C)c1-c1nc(CSc2ccccc2)no1 -2.84%, CCOc1ccc(S(=O)(=O)N(C)c2ccc(OCC(=O)NC3=NCCS3)cc2)cc1 -4.63%, COC(=O)c1ccc(Oc2nc(Nc3ccc(F)cc3)nc(N3CCCC3)n2)cc1 -0.261%, Cn1cc(C(=O)c2ccc(Cl)cc2Cl)cc1C(=O)N/N=C(\N)COc1ccccc1 -0.182%, CCOC(=O)c1c(C)nc2cc(C)ccn12 -12.6%, COc1ccc(Cl)cc1C(=O)NNC(=O)c1cc2ccccc2o1 0.508%, CCOCCCn1c(SCC(=O)NC(C)(C)C)nc2ccccc2c1=O -4.61%, O=C(Nc1ccc(Br)cn1)c1cccc2ccccc12 3.91%, O=S(=O)(O)c1cccc2cccc(Nc3ccccc3)c12 -0.146%, CC(C)=C[C@@H]1C[C@H](C)[C@H]2CC[C@H](C)c3c(O[C@@H]4O[C@@H](C)[C@@H](O)[C@@H](O)[C@@H]4O)c(O)c(C)c1c32 0.723%, Cc1c(NC(=O)CCC2CCCCC2)cc(C(=O)N2CCOCC2)cc1[N+](=O)[O-] -0.626%, CCN(Cc1ccccc1)S(=O)(=O)c1cc2[nH]c(=O)c(=O)[nH]c2cc1C -5.2%, Cc1cc(C)n2nc(C(=O)OC(C)C(=O)c3cc(C)c(C)cc3C)nc2n1 (stereo not drawn) 0.75%, CC(C)Cn1c(N)c(C(=O)CSc2nnc(-c3ccco3)n2C)c(=O)n(C)c1=O -1.86%
